Bioassay records from PubChem BioAssay.
A selection: hits, their analogues and other compounds. The true share with any hit is near 21%.
AMA1 RON2 block: AMA1-RON2 (P. falciparum) interaction inhibition. AlphaScreen AMA1-biotinylated RON2 peptide binding. Potency, µM (highest dose often 58.2 µM), usual class: inhibitors. actives 0.2% (n = 360,000); note: nearly all actives have a fitted effect of over 45% in size
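AMA1 (3D7) with his tag at 25 nM final met compounds first, then biotinylated RON2 peptide at 25 nM; detection used donor plus acceptor beads, 10 µg/mL apiece, read by AlphaScreen after 30 min at room temperature.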
CHX counter: counter-screen for Shiga toxin inhibitors: cycloheximide protein synthesis inhibition; cell reporter, cycloheximide protein synthesis inhibition counterscreen; max response, %; actives 12% (n = 300,000); AID 2314; in the data active = max response mostly above about 13%, no sharp cut-off; inactive = mostly below about 14%; note: read at 38.3 µM for the half of the compounds with a filed dose
Pf growth 96h: P. falciparum growth inhibition at 96 hours | P. falciparum luciferase reporter growth, 96 h | Potency, µM (doses to about 28.7 µM), most hits filed as inhibitors | actives 6.9% (n = 320,000) | AID 504834
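Plates of compound plus infected erythrocytes (2% hematocrit, 0.05% parasitemia final) incubate 96 hours, 37 C, 5% CO2. Detection reagent added; reduced luminescence from the parasites' luciferase reporter flags inhibition.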
Shiga inhibitor: Shiga toxin inhibition; Vero cells, Shiga toxin protein synthesis inhibition reporter; inhibition, % at 38.7 µM; actives 9.2% (n = 290,000); AID 2315; in the data active = inhibition mostly above about 28%, no sharp cut-off; inactive = mostly below about 43%
HCV inhibitor: inhibitors of hepatitis C virus infection; Huh7.5.1 HCVcc-Cre infection, luciferase reporter, 44 h; actives 3.4% (n = 340,000); AID 651820; Potency, µM (highest dose often 41.8 µM), actives largely listed as inhibitors
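Infectious HCV cell culture screen: compound-treated cells (1,000/well, pre-plated 4 h) are infected with HCVcc-Cre at roughly 0.5 moi and grown 44 h. Infection is quantified by luciferase signal after 15 min substrate incubation at room temperature.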
Pf growth 48h: P. falciparum growth inhibition at 48 hours (one generation). P. falciparum luciferase growth in erythrocytes, 48 h. Potency, µM (highest dose often 28.7 µM), actives largely listed as inhibitors. actives 5.9% (n = 310,000). AID 504832
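Erythrocytes infected with P. falciparum carrying an integrated firefly luciferase reporter (2% hematocrit, 0.1% parasitemia final) were exposed to compounds in RPMI 1640 with 0.5% Albumax at 37 C, 5% CO2. Growth inhibition was scored as reduced luminescence.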
Each line names hits and unclear results; the compound was inactive in the other large screens. Unless noted, calls come from the whole dose curve; as a rule, active = well fitted curve in the direction sought with a large enough effect; inconclusive = small, poorly fitted or top-dose-only effect, or another doubt; inactive = no such curve, though single readings can be large; an effect the other way counts as inactive or inconclusive.

Cc1ccc(-n2ncc3c(NCC4CCCO4)ncnc32)c(C)c1 (stereo not drawn)	HCV inhibitor inconclusive
Cc1ccc(OCCn2cncn2)c([N+](=O)[O-])c1	Pf growth 96h inconclusive, HCV inhibitor inconclusive
COc1ccc(-c2cc(C(=O)Nc3ccc(F)cc3F)no2)cc1	Pf growth 96h inconclusive (no result: Pf growth 48h)
CC(=O)Nc1ccc(NC(=O)C(C)OC(=O)c2cccc(S(=O)(=O)N3CCCC3)c2)cc1 (stereo not drawn)	none (no result: CHX counter, Shiga inhibitor)
COc1cc(/C=C2\CCC(C3CCCC3)C2=O)ccc1OC(C)C (stereo not drawn)	Pf growth 96h inconclusive, Pf growth 48h 2.1µM
O=C(NCc1ccccc1)c1cc(C2CCCN(S(=O)(=O)c3cccs3)C2)on1 (stereo not drawn)	none (no result: CHX counter, Pf growth 96h, Shiga inhibitor, HCV inhibitor, Pf growth 48h)
O=C(O)c1cccc(Nc2nc(-c3ccccc3)nc3ccccc23)c1	CHX counter 18.6, Pf growth 96h inconclusive, Shiga inhibitor 39.7
O=C(COC(=O)c1nc(Cl)ccc1Cl)NC(=O)c1ccccc1	none
Oc1cccc(Nc2nc(-c3ccccc3Cl)nc3ccccc23)c1	Pf growth 48h inconclusive
Cc1cc(C)cc(C(=O)Nc2ccc(N3CCN(C(=O)c4ccco4)CC3)cc2)c1	Pf growth 96h inconclusive, HCV inhibitor inconclusive, Pf growth 48h inconclusive
Fc1cccc(Cc2noc(CN3CCC(c4ccncc4)CC3)n2)c1	HCV inhibitor inconclusive
COc1ccccc1NC(=O)NC1(C(=O)N2CCN(C)CC2)CCCCC1	none
O=C(Nc1ccncc1)c1ccc2ncsc2c1	Pf growth 96h inconclusive, HCV inhibitor inconclusive, Pf growth 48h inconclusive (no result: CHX counter, Shiga inhibitor)
COc1cccc(NC(=O)Cn2cnc3c(oc4nc5c(cc43)CCCC5)c2=O)c1	Pf growth 96h inconclusive
O=C(CSc1ncc(-c2ccccc2)[nH]1)Nc1ccccc1	none (no result: Pf growth 96h)
COc1cc2c(=O)n(Cc3ccccc3)c(=O)n(CC(=O)NCc3ccco3)c2cc1OC	Pf growth 96h 3.7µM, HCV inhibitor inconclusive, Pf growth 48h inconclusive
COC(=O)CNC(=O)Cn1nc(C)c([N+](=O)[O-])c1C	none
CCOC(=O)c1c(C)[nH]c(C(=O)N/N=C/c2ccc(OC)c(OC)c2)c1C	Pf growth 96h inconclusive, HCV inhibitor inconclusive, Pf growth 48h inconclusive
c1ccc2sc(Sc3ncnc4sccc34)nc2c1	CHX counter 42, Pf growth 96h 0.74µM, Shiga inhibitor 46, Pf growth 48h 1.9µM
O=C(COc1ccccc1Cl)NNC(=O)c1ccc2c(=O)n3c(nc2c1)CCC3	none (no result: CHX counter, Shiga inhibitor)
COC(=O)c1ccn(CC(=O)NC2CCCCC2)n1	none
CCC(C)C1Nc2ccc(C(=O)NCCc3ccc(OC)c(OC)c3)cc2NC1=O (stereo not drawn)	HCV inhibitor inconclusive, Pf growth 48h inconclusive
Cc1c(Br)c([N+](=O)[O-])nn1C(C)C(=O)N1CCc2ccccc2C1 (stereo not drawn)	CHX counter 27.1, Shiga inhibitor 30.2
Cc1ccc(S(=O)(=O)Nc2ccccc2C(=O)N2CCCCCC2)cc1	Pf growth 96h inconclusive
Cc1ccc(-n2[nH]c(C)c(C=NCc3ccncc3)c2=O)cc1	CHX counter 39, Shiga inhibitor 53
Cc1cccc(NC(=O)CCN2C(=O)c3ccccc3C2=O)c1	none
O=C(NCc1ccco1)c1ccc(Cn2c(=O)c3ccccc3n(Cc3ccc(Cl)cc3)c2=O)cc1	HCV inhibitor 11µM, Pf growth 48h 12µM
CCC(C)(C)C1CCc2[nH]nc(C(=O)NCCCNC(=O)OC(C)(C)C)c2C1 (stereo not drawn)	Pf growth 48h 9.3µM (no result: CHX counter, Shiga inhibitor)
CC(C)c1c(O)ccc2c1CC[C@H]1C(C)(C)CCC[C@]21C	HCV inhibitor 2µM (no result: CHX counter, Pf growth 96h, Shiga inhibitor, Pf growth 48h)
CN(C)c1nc(NCc2ccccc2)nc(N/N=C/c2ccc(Cl)cc2Cl)n1	Pf growth 96h 9.3µM, Pf growth 48h inconclusive
COC(=O)[C@H](Cc1ccccc1)NC(=O)[C@@H](N)CC(=O)O	HCV inhibitor 0.56µM (no result: CHX counter, Shiga inhibitor)
Cn1nnnc1SCC(=O)NCc1cccs1	none
COc1ccccc1NC(=S)N(Cc1ccco1)Cc1cc2cc(C)ccc2[nH]c1=O	Pf growth 96h inconclusive, HCV inhibitor inconclusive, Pf growth 48h 12µM
CSc1ccccc1NC(=O)c1cc(-c2ccc3c(c2)OCO3)on1	Shiga inhibitor 61
O=c1cc(N2CCCCC2)c(-c2ccccc2)n[nH]1	none
CC(CN1C(C)CCCC1C)OC(=O)c1ccc(F)cc1 (stereo not drawn)	Pf growth 96h inconclusive
CCC(Sc1nc2ccccc2c(=O)[nH]1)C(=O)Nc1ccc(C(C)=O)cc1 (stereo not drawn)	CHX counter 32, Shiga inhibitor 59
Cc1ccc(C)c(NC(=S)Nc2cccnc2)c1	none
NC(=O)c1ccc(NC(=O)COC(=O)c2c[nH]c3ccccc23)cc1	none (no result: CHX counter, Shiga inhibitor)
CC(C)CCN=CC1=C(O)CC(c2ccccc2)CC1=O (stereo not drawn)	CHX counter 29
CCCCN1C(=O)C(=O)N(c2ccccc2)C1=S	CHX counter 66.6, Shiga inhibitor active
O=C(c1ccco1)N1N=C(c2ccc(Cl)cc2)CC1c1ccco1 (stereo not drawn)	HCV inhibitor inconclusive, Pf growth 48h inconclusive
O=C(Nc1cccc2cccnc12)c1ccc2sc([C@@H]3O[C@H](CO)[C@H](O)[C@H](O)[C@H]3O)nc2c1	none (no result: CHX counter, Pf growth 96h, Shiga inhibitor, HCV inhibitor, Pf growth 48h)
NCCNC[C@@H]1COC2(CCCCCCCCCCC2)O1	Pf growth 96h 7.4µM, Pf growth 48h 8.3µM
CCC(C)(C)C1CCc2[nH]nc(C(=O)NCc3ccc(Cl)cc3)c2C1 (stereo not drawn)	Pf growth 96h inconclusive, Pf growth 48h inconclusive (no result: CHX counter, Shiga inhibitor)
O=C(CSc1ncc(-c2ccccc2)[nH]1)Nc1cccc(O)c1	CHX counter 12 (no result: Pf growth 48h)
O=C(NN=C1CCCCCC1)c1cccs1	CHX counter 61, Pf growth 96h inconclusive, Shiga inhibitor 92
C=CCNC(=O)c1c(CSc2ccc(F)cc2)noc1C(=O)NCCC	Pf growth 96h inconclusive (no result: CHX counter, Shiga inhibitor)
O=C(c1cc2ccccc2o1)c1nc2c(n1O)CCCCC2	CHX counter 47, Shiga inhibitor 83 (no result: Pf growth 96h)
Cc1cc(=O)oc2cc(OCCc3ccccc3)ccc12	CHX counter 42, Shiga inhibitor 83, HCV inhibitor inconclusive
CC(C)Cc1ccc(CN2CCCC(NC(=O)CCN3CCOCC3)C2)cc1 (stereo not drawn)	Pf growth 96h inconclusive (no result: HCV inhibitor)
CC(C)CCn1c(N)c(C(=O)NCc2cccs2)c2nc3ccccc3nc21	Pf growth 96h inconclusive, HCV inhibitor 14µM, Pf growth 48h 0.83µM
CC1=C(C(=O)N2CCCCCC2)CC(CC(=O)NC2CCCC2)C(=O)N1Cc1ccccc1 (stereo not drawn)	none (no result: CHX counter, Pf growth 96h, Shiga inhibitor, HCV inhibitor, Pf growth 48h)
CC(=O)NC1=NN(C(C)=O)C(C)(c2cccs2)S1 (stereo not drawn)	Pf growth 96h 10µM
COC(=O)c1cccnc1-n1c(=O)c2cccnc2n(Cc2ccc([N+](=O)[O-])cc2)c1=O	Pf growth 96h inconclusive, Pf growth 48h 10µM
